Data on 28 compounds can be found in PubChem BioAssay AID886 (National Center for Advancing Translational Sciences (NCATS), 2007).

The whole screen tested about 73,000 compounds, of which about 2,500 (3.4%) were called active. Where a call stands in place of a potency, no number is given. About 7% were inconclusive and are not listed. The sample holds actives, similar compounds and a random draw of the others, so the mix is not that of the screen. Calls follow the shape of the dose curve; as a rule, active = well fitted inhibition curve with a large enough effect; inconclusive = small, poorly fitted or top-dose-only effect; inactive = no such curve, though single readings can be large or run the other way.
Potency is read from the fitted curve at half-maximal effect.

The test deals with 3-hydroxyacyl-CoA dehydrogenase type-2 (Homo sapiens) (UniProt Q99714). Description: qHTS Assay for Inhibitors of HADH2 (Hydroxyacyl-Coenzyme A Dehydrogenase, Type II). Also: nearly all actives have a fitted effect of over 60% in size. The note with it: recombinant HADH2, NADH fluorescence, beta-hydroxybutyryl-CoA; series mostly up to 57.1 µM. The method in brief: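 His-tagged recombinant enzyme from E. coli, 20 nM, preincubated 15 min RT with compound; reaction started with 1 mM NAD+ and 90 uM beta-hydroxybutyryl-CoA in 100 mM Tris-HCl pH 9.0. NADH fluorescence (ex 360/em 450) read over 4 min; last-minus-first difference.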
Sequence of 3-hydroxyacyl-CoA dehydrogenase type-2 (Homo sapiens) (Q99714 whole entry, looked up): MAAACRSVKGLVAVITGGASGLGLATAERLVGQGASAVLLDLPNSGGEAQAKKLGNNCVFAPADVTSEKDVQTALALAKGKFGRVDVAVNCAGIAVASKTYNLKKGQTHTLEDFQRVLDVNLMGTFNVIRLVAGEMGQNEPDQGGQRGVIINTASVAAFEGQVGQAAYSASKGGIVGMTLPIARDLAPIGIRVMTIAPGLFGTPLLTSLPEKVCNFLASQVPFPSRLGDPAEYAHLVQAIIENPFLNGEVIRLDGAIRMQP
Sequence of 3-hydroxyacyl-CoA dehydrogenase type-2 (Homo sapiens) (Q99714 whole entry, looked up): as above
`O=C1OCCC=C1[C@@H](O)CCc1ccccc1`: the activity change, negative = inhibition was -6.14% [at 11.4 µM] (inactive).
As to `CC(C)N(CCNC(=O)c1ccc(-n2c(=O)c(=O)[nH]c3ccccc32)cc1)C(C)C`, the Potency entry is “inactive”.
Still for that read-out and setting: the result for `COc1ccc(OC)c(C(=O)CSc2nnc(-c3cccs3)o2)c1` reads 25.1 µM (active); that for `O=C(CN1CCOCC1)Nc1cc(Cl)ccc1Cl`, “inactive”.
Take `CC(C)[C@@H](OCc1ccccc1)[C@H](C)/C=N\OC[C@@H](C)[C@H](OCc1ccccc1)C(C)C`: the activity change, negative = inhibition was 1.49% [at 11.4 µM] (inactive).
For the compound `CCCN1C2=C(C(=O)CCC2)C(c2ccc(O)c(Br)c2)C2=C1CCCC2=O`, the Potency is 15.8 µM (active).
The same measure, in the same setting: the result for `CCCN(C/C=C\I)[C@@H]1CCc2cccc(O)c2C1` reads “inactive”.
Turning to `O=C(NCc1ccccn1)c1c(O)c2c([nH]c1=O)CCCC2`, the Potency result is “inactive”.
The same measure, in the same setting: with `CCCn1c(-c2ccc(F)cc2)nc2c(NCC3CCCN3CC)nc(C)nc21` (stereo not drawn) the entry was “inactive”; with `Cc1cc2nc3c(=O)[nH]c(=O)nc-3n(C[C@H](O)[C@H](O)[C@H](O)CO)c2cc1C`, “inactive”; with `O=C(Nc1cc(N2CCOCC2)ncn1)NC1(C(F)(F)F)Oc2ccc(Cl)cc2O1` (stereo not drawn), 3.16 µM (active).
The same measure, in the same setting: with `COC(=O)[C@@]1(Cc2ccc(OC)cc2)[C@H]2c3cc(C(=O)N4CCCC4)n(Cc4ccc(OC(F)(F)F)cc4)c3C[C@H]2CN1C(=O)c1ccccc1` the entry was “inactive”.
`O=C(Oc1ccc2c(c1)CN(Cc1ccccc1)CO2)c1ccccc1`: the activity change, negative = inhibition was -11.9% [at 11.4 µM] (inactive).
For `Cc1cccc(-n2c(N)cc(=O)nc2SC(C)C(=O)NC2CCCCC2)c1` (stereo not drawn), the Potency result is “inactive”.
The same measure, in the same setting: the result for `Cc1c2c(nc3ccccc13)-c1cccc(=O)n1C2` reads “inactive”.
Still for that read-out and setting: the result for `Cc1ccc(-c2nn(CC(C)(C)C)c3ncnc(N)c23)cc1` reads “inactive”.
Turning to `COC(=O)C(C(=O)OC)[C@@H]1CCCC(=O)C1`, the activity change, negative = inhibition was 12% [at 11.4 µM] (inactive).
Regarding `COc1ccc(/C=C/NC(=O)c2ccc(OC)cc2)cc1`, the activity change, negative = inhibition was -13.3% [at 11.4 µM] (inactive).
Same read-out and setting: the result for `N=C(CC(=O)Nc1ccccn1)c1ccccc1` reads 6.89% [at 11.4 µM] (inactive).
Turning to `Cc1c(S(=O)(=O)O)ccc(N=Nc2c(O)c(C(=O)O)cc3ccccc23)c1Cl`, the activity change, negative = inhibition was 14% [at 11.4 µM] (inactive).
`C=CC(=O)OCCOCCOCCOCCOC(=O)C=C`: the Potency result was “inactive”.
Still for that read-out and setting: with `COc1ccc(N2CCN(C(=O)CSc3ncnc4c3cnn4-c3ccc(OC)cc3)CC2)cc1` the entry was “inactive”.
On the same count and under the same terms, with `CN(C)C(=O)/N=N\C(=O)N(C)C` the figure was 0.631 µM (active).
In the case of `O=C(NCc1ccco1)c1nc2ncccn2n1`, the Potency result is “inactive”.
In the case of `CCCCCCCCCCCC(=O)O`, the Potency result was “inactive”.
Still for that read-out and setting: with `Cc1cc(C(F)(F)F)nn1-c1nc(-c2ccco2)cc(C(F)(F)F)n1` the entry was “inactive”; with `O=C(CSC1=Nc2ccccc2C2=NC(c3ccccc3)C(=O)N12)NCC1CCCO1` (stereo not drawn), 31.6 µM (active).
Regarding `NS(=O)(=O)c1cc(C(=O)O)c(Cl)c([N+](=O)[O-])c1Cl`, the activity change, negative = inhibition is 11.6% [at 11.4 µM] (inactive).
